The results in this text go back to PubChem BioAssay (NCI).

Values joined by “and” are separate entries in the source; they are usually repeats but may differ in a detail not shown here. Identical values can stand only once. About 83,000 compounds went through this panel and 20% of them were active in at least one assay; those are over-represented in the sample as a whole.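 Note: values are percent growth. 100 is the growth of untreated cells, values between 100 and 0 indicate rising inhibition; between -100 and 0 indicates cell death.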 Values without a mark were called inactive. Active and inactive are the calls of the source. The calls were made as follows: active = growth percent below 10; inactive = the rest. Where a SMILES comes first, the peptide text is derived from it. The star is where a group is joined. Trt = c1ccc(C(c2ccccc2)(c2ccccc2)*)cc1; Cbz = O=C(OCc1ccccc1)*

In one assay the test system is SW-620 colon. Nature of the assay: NCI-60 one-dose screen, 48 h (100 = growth as untreated, 0 = no growth, -100 = all killed). Particulars: 10 µM unless noted.
For `CC(=Nc1ccc(N(C)C)cc1)c1ccccc1`, the growth is 42.6%. As for `O=[N+]([O-])c1ccc(N=Nc2ccc(O)cc2O)cc1`, the growth is 47.8%. On the same count and under the same terms, in the case of `CCC(CC)COC(=O)c1ccc(O)c(O)c1` it was 80.5%; in that of `CCC(c1cccc(O)c1)C(CC)c1cccc(O)c1` (centres undefined), 42%.

As to `COC(=O)C(CSC(c1ccccc1)(c1ccccc1)c1ccccc1)NC(=O)C(CC(N)=O)NC(=O)OCc1ccccc1` (stereo not drawn) (Cbz-Asn-Cys(Trt)-OMe; configuration not given here), the growth is 62.6%. Same read-out and setting: in the case of `CCC(=O)Sc1ccccc1C(=O)Nc1ccc(Cl)cc1` it was 17.5%; in that of `Nc1ncnc2c1ncn2C1OC(CO)C(O)C1O` (centres undefined), 112% and 85.1% and 106%; in that of `Cc1ccc2c(ccc3c[n+]4c5ccccc5ccc4n32)c1`, 7.65% (active). As to `O=C(Nc1ccc(F)cc1)ON=C1CCCCC1`, the growth was 99.8% [100 µM]. The same measure, in the same setting: in the case of `CC1=CC(O)C2CC1C2(C)C` (centres undefined) it was 105% and 108%; in that of `O=C(CC1(O)C(=O)Nc2c(Cl)ccc(Cl)c21)c1ccc(Cl)cc1Cl` (centres undefined), 105%. Turning to `O=C1N[C@H]2[C@H](CS[C@H]2CCCCC(=O)N(CCP(c2ccccc2)c2ccccc2)CCP(c2ccccc2)c2ccccc2)N1`, the growth is 88.7%.

As to `C=C(Cl)C(=NC(C)(C)C)Nc1ccccc1C`, the growth is 72.5%. Same read-out and setting: in the case of `Cc1ccnc(NC(c2ccccc2)c2ccc3cccnc3c2O)c1` (centres undefined) it was 48.9%. With `Cc1cc2nc(CS)[nH]c2cc1C`, the growth was 84.7%. Same read-out and setting: in the case of `O=C(O)C1C2CC3C(OC(=O)C31)C2Br` (centres undefined) it was 94.7% and 94.8%; in that of `Cc1ccnc2c1ccc1c(C)ccnc12`, 30.2%; in that of `COc1ccccc1/C=C\C(=O)c1ccccc1`, 2.63% (active).

For the next assay, the system named is MCF7 breast. The description is as above. Particulars: 10 µM.
As to `COc1cc(/C=C/C(C)=O)ccc1O`, the growth is 96.8% and 98.8%. Still for that read-out and setting: in the case of `CC(C)(C)CC(C)(C)c1ccc(OCCSC(=N)N)cc1` it was 9.08% (active). For the compound `COc1ccc(N=N/N=c2\sc3cc(OC)ccc3n2C)cc1`, the growth is 78.9%. Turning to `O=C(Oc1cccc2cccnc12)c1ccccc1`, the growth was 55.1% and 102%. Regarding `S=C(NCCNC(=S)[S][Sn]([c]1ccccc1)([c]1ccccc1)[c]1ccccc1)[S][Sn]([c]1ccccc1)([c]1ccccc1)[c]1ccccc1`, the growth was -99.8% (active).

`C[N+](C)=c1ccc2nc3c(cc(NCCCNc4cc5oc6cc(=[N+](C)C)ccc-6nc5c5ccccc45)c4ccccc43)oc-2c1`: the growth was -52.4% (active). Same read-out and setting: in the case of `C[n+]1c(/C=C/c2ccc([N+](=O)[O-])cc2)ccc2ccccc21` it was 96.1%; in that of `CCC(CCCN(CC)CCc1ccccc1)OC(=O)c1cc(OC)c(OC)c(OC)c1` (centres undefined), 85.9%. On to `O=C(/C=C\c1ccccc1)N1c2ccccc2CC1c1c[nH]c2ccccc12` (centres undefined), for which the growth is 66.2%. The same measure, in the same setting: in the case of `OC(CNc1ccnc2cc(Cl)ccc12)CNc1ccnc2cc(Cl)ccc12` it was 18.5%; in that of `COC(=O)c1nc(=S)[nH]c(C(=O)OC)c1C(=O)c1ccccn1`, 14.6%. Take `Cc1ccc(N=C=C(c2ccccc2)c2ccccc2)cc1`: the growth was 68.5%.

Take `NC(=S)N/N=C/c1ccc(Cl)s1`: the growth is 104%. `O=[N+]([O-])c1ccc2c(N=Nc3ccc4ccccc4c3O)c(O)cc(S(=O)(=O)O)c2c1`: the growth is 98.6%. The same measure, in the same setting: in the case of `CC(=Nc1ccc(N(C)C)cc1)c1ccccc1` it was 20.8%. On the same count and under the same terms, in the case of `O=[N+]([O-])c1ccc(N=Nc2ccc(O)cc2O)cc1` it was 26%. Take `CCC(CC)COC(=O)c1ccc(O)c(O)c1`: the growth was 97.5%.

`CCC(c1cccc(O)c1)C(CC)c1cccc(O)c1` (centres undefined): the growth is 16.8%. The same measure, in the same setting: in the case of `COC(=O)C(CSC(c1ccccc1)(c1ccccc1)c1ccccc1)NC(=O)C(CC(N)=O)NC(=O)OCc1ccccc1` (stereo not drawn) (Cbz-Asn-Cys(Trt)-OMe; configuration not given here) it was 32.3%; in that of `CCC(=O)Sc1ccccc1C(=O)Nc1ccc(Cl)cc1`, 19%. On the same count and under the same terms, in the case of `Nc1ncnc2c1ncn2C1OC(CO)C(O)C1O` (centres undefined) it was 107% and 10.7% and 97%; in that of `Cc1ccc2c(ccc3c[n+]4c5ccccc5ccc4n32)c1`, 0.326% (active); in that of `CC1=CC(O)C2CC1C2(C)C` (centres undefined), 101% and 98.9%.

Take `O=C(CC1(O)C(=O)Nc2c(Cl)ccc(Cl)c21)c1ccc(Cl)cc1Cl` (centres undefined): the growth was 91.6%. The same measure, in the same setting: in the case of `O=C1N[C@H]2[C@H](CS[C@H]2CCCCC(=O)N(CCP(c2ccccc2)c2ccccc2)CCP(c2ccccc2)c2ccccc2)N1` it was 20.9%; in that of `C=C(Cl)C(=NC(C)(C)C)Nc1ccccc1C`, 66.6%; in that of `Cc1ccnc(NC(c2ccccc2)c2ccc3cccnc3c2O)c1` (centres undefined), 22.4%. On the same count and under the same terms, in the case of `Cc1cc2nc(CS)[nH]c2cc1C` it was 82.9%; in that of `O=C(O)C1C2CC3C(OC(=O)C31)C2Br` (centres undefined), 88.7% and 93.8%; in that of `Cc1ccnc2c1ccc1c(C)ccnc12`, 13.9%.

On to `COc1ccccc1/C=C\C(=O)c1ccccc1`, for which the growth is 5.24% (active).
